According to PubChem BioAssay (NCI):
This is part of a sample that, as a whole, favours compounds with a hit. Of some 79,000 tested, about 15% had one in any assay. Active and inactive are the calls of the source. No stated cut-off is given here; in the data, active means growth inhibition above about 70%; inactive means the rest.

Columns and labels:
[1] = NCI Yeast Anticancer Drug Screen. Data for the rad50 strain (AID 155);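 further: 0% = growth of vehicle-only cultures of the same strain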; conditions: S. cerevisiae rad50 strain growth inhibition; at 50.0 µM; stronger effect = higher value
Outline: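 Cells are treated with compound, grown, and their growth is then scored against vehicle-only cultures of the same repair-deficient yeast strain.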

[2] = NCI Yeast Anticancer Drug Screen. Data for the mec2-1 strain (AID 157); conditions: S. cerevisiae mec2-1 strain, at 50.0 µM, stronger effect = higher value
Outline: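 Readout is yeast growth inhibition, normalised to vehicle-treated controls, in the mec2-1 strain exposed to compound.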

[3] = NCI Yeast Anticancer Drug Screen. Data for the sgs1 mgt1 strain (AID 161);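 further: 0% = growth of cultures given vehicle only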; conditions: S. cerevisiae sgs1 mgt1 strain, at 50.0 µM, stronger effect = higher value
Outline: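 Yeast cells carrying a defined DNA-repair defect were exposed to test compounds. Growth inhibition was measured relative to vehicle-treated controls.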

[4] = NCI Yeast Anticancer Drug Screen. Data for the cln2 rad14 strain (AID 165);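 further: 0% = growth equal to vehicle treated cultures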; conditions: S. cerevisiae cln2 rad14 strain, at 50.0 µM, stronger effect = higher value
Outline: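 Relative to vehicle controls, growth inhibition of compound-treated cln2 rad14 yeast was recorded.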

[5] = NCI Yeast Anticancer Drug Screen. Data for the bub3 strain (AID 167); conditions: S. cerevisiae bub3 mutant strain, at 50.0 µM, stronger effect = higher value
Outline: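 Part of a panel of yeast mutants defective in DNA damage repair or cell cycle regulation. Each strain is grown with compound, and inhibition is calculated relative to solvent-treated cultures.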

[6] = NCI Yeast Anticancer Drug Screen. Data for the mlh1 rad18 strain (AID 175); conditions: S. cerevisiae mlh1 rad18 strain growth inhibition; at 50.0 µM; stronger effect = higher value
Outline: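 Test agents were incubated with a yeast strain of defined genotype (DNA damage repair defect). Inhibition of growth was derived by comparison with vehicle-exposed cultures.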

Measured: growth inhibition

COCCC(=O)SCc1ccccc1
inactive: [1] 9.55% | [2] -45.3% | [3] -9.2% | [4] -35.6% | [5] -16.5% | [6] 1%

CCOC(=O)C1(O)c2ccccc2NC(=S)N1CC(Br)CBr (centres undefined)
inactive: [1] 19.9% | [2] -60.3% | [3] 15.8% | [4] -7.6% | [5] 2.35% | [6] 32.6%

CCOC(=S)SC1OC(COC(C)=O)C(OC(C)=O)C(OC(C)=O)C1OC(C)=O (centres undefined)
inactive: [1] 57.5% | [2] 11.4% | [3] 55.2% | [4] 45.8% | [5] 17.2% | [6] 10.7%

CCCCCCNc1ncnc2c1cnn2C
inactive: [1] 5.3% | [2] 6.85% | [3] 1.45% | [4] -17.9% | [5] 38.7% | [6] 3.4%

O=C(C[n+]1ccccc1)NNC(=O)/C(=C/c1ccc2c(c1)OCO2)NC(=O)c1ccccc1
inactive: [1] -5.95% | [2] 3.4% | [3] -13.7% | [4] 21.3% | [5] -3.95% | [6] 10.1%

BrC1CCC(OCc2ccccc2)C(OCc2ccccc2)C1 (centres undefined)
inactive: [1] -10.8% | [2] 7.25% | [3] 13.8% | [4] 8.85% | [5] 10.7% | [6] -0.95%

O=C1CSC(=S)N1c1cccc(F)c1
inactive: [1] 32.1% | [2] -10.6% | [3] 2.1% | [4] -27.2% | [5] -18.1% | [6] 3.65%

CC(C)C1CC(C(C)C)C(O)C(C(C)C)C1 (centres undefined)
inactive: [1] 11.8% | [2] 1.55% | [3] 6.6% | [4] -5.9% | [5] 5.45% | [6] 15.7%

COc1ccc(C(O)c2ccc(OC)cc2)cc1
inactive: [1] -10.8% | [2] -16.6% | [3] -23.9% | [4] 10.1% | [5] -22.3% | [6] -7.6%

Cc1cc(C)c(NC(=O)NC2CCCCC2)cc1C
inactive: [1] 3.95% | [2] -9.3% | [3] 4.15% | [4] -1.6% | [5] 10.2% | [6] 34.9%

CC(C)(C)C(=O)C(C(c1ccccc1)N1CCOCC1)N1CCOCC1 (centres undefined)
inactive: [1] 21.7% | [2] -5.8% | [3] -33.6% | [4] -17% | [5] 5.7% | [6] -10.6%

O=C(CSc1nnc(Cc2ccccc2)o1)Nc1ccc(Cl)cc1Cl
inactive: [1] -18.8% | [2] -41% | [3] -41.3% | [4] -10.7% | [5] -10.2% | [6] -14%

Cc1ccccc1C(=O)NNC(=O)c1cccc2ccccc12
inactive: [1] 27.6% | [2] -24.9% | [3] 7.9% | [4] 3.65% | [5] 0.45% | [6] 6.95%

O=C(NCC(=O)N1CCCC1C(=O)OC(=O)C1CCCN1C(=O)CNC(=O)OCc1ccccc1)OCc1ccccc1 (centres undefined)
inactive: [1] 44.3% | [2] 1.2% | [3] 4.35% | [4] 16.2% | [5] 18.2% | [6] -28.1%

O=C(O)c1cccnc1-c1ccccc1
inactive: [1] -3.95% | [2] 23.6% | [3] -9.85% | [4] -4.7% | [5] -12.9% | [6] -12.2%

CC(=O)Nc1ccc2ccccc2c1
inactive: [1] 7.15% | [2] 5.4% | [3] 0.3% | [4] -25.1% | [5] -4.1% | [6] 1.4%

CC(=O)c1cccc(NC(=O)/C(=N\NC(=S)NN)C2C(=O)Nc3ccccc3S2=O)c1 (centres undefined)
inactive: [1] -3.6% | [2] -42.4% | [3] -13.1% | [4] -4.15% | [5] -1.8% | [6] -10.5%

Nc1cc(N)cc([N+](=O)[O-])c1
inactive: [1] -9.75% | [2] -16.4% | [3] -8% | [4] -13.7% | [5] 8.8% | [6] 15.2%

O=c1cc[nH]c2c(Cl)cccc12
inactive: [1] -8.15% | [2] -20.9% | [3] -5.05% | [4] 0.95% | [5] 2% | [6] -2.9%

CCc1cccc(CC)c1NC(=O)CC1SC(N)=NC1=O (centres undefined)
inactive: [1] -4.45% | [2] -19.2% | [3] -1.95% | [4] 9.8% | [5] 15.7% | [6] -24.9%

O=C(COc1ccccc1)Nc1cccc2ccccc12
inactive: [1] 4.5% | [2] 24.5% | [3] 6.6% | [4] -3.7% | [5] 10.4% | [6] 29.2%

O=[N+]([O-])c1cc2c(c3nonc13)OCCCCO2
inactive: [1] 5.95% | [2] 25.5% | [3] 47.4% | [4] 23.2% | [5] 23.7%
active: [6] 77%

CC(=O)N(C)C1=C(Sc2ccc([N+](=O)[O-])cc2)C(=O)c2ccccc2C1=O
active: [1] 97% | [2] 99.5% | [3] 97.5% | [4] 99% | [5] 99.1% | [6] 98.9%

Nc1cccc(/C=C(/C(=O)O)c2ccc(Cl)cc2)c1
inactive: [1] 3.4% | [2] -4.45% | [3] -7.3% | [4] -38.9% | [5] -15.6% | [6] 0.15%

COc1nc(Cl)nc(C(N)=O)c1N
inactive: [1] 7.95% | [2] 9.9% | [3] -11.5% | [4] -11.1% | [5] -2.65% | [6] -4.85%

CCC(C)(C#N)OC(C)=O (centres undefined)
inactive: [1] -3.75% | [2] -26.6% | [3] -8.4% | [4] -6.85% | [5] 4.6% | [6] 8.45%

N#Cc1nc(-c2ccco2)oc1N
inactive: [1] -20.8% | [2] 1.85% | [3] -23.2% | [4] 3% | [5] -10.2% | [6] -5.8%

N#CC1=C(c2ccccc2)C(=C2Nc3ccccc3N2)C2S/C(=C\c3ccccc3)C(=O)N2C1=N (centres undefined)
inactive: [1] 21.2% | [2] -12.3% | [3] 10.4% | [4] -31.1% | [5] 4.45% | [6] 26.8%

CC(c1ccc2ccc3cccc4ccc1c2c34)C(C(=O)O)C(=O)O (centres undefined)
inactive: [1] -0.85% | [2] -15.8% | [3] 8.6% | [4] -7.15% | [5] 0.75% | [6] 5.7%

CN(C)c1ccc(N=Nc2ccc(C(C)(C)C)cc2)cc1
inactive: [1] -11.3% | [2] 3.3% | [3] 5.55% | [4] -3.1% | [5] -10.6% | [6] -20.3%

COc1cc(OC)cc(N2CCC(c3c(N)nc(N)nc3Cl)CC2)c1
inactive: [1] -4.1% | [2] 10.1% | [3] -8.65% | [4] -2.25% | [5] 15.2% | [6] -18.3%

CCS(=O)(=O)N(CC(=O)O)Cc1ccccc1
inactive: [1] -4.95% | [2] 7.3% | [3] -13.4% | [4] 0.95% | [5] 6.8% | [6] 0.65%

O=C(/C=C(\C(=O)c1ccccc1)c1ccccc1)c1ccc(-c2ccccc2)cc1
inactive: [1] 8.2% | [2] -2.35% | [3] -3.15% | [4] -6.9% | [5] -3.45% | [6] -16.9%

Nc1c(Cl)cc2c(c1Br)Cc1cc(F)ccc1-2
inactive: [1] -0.15% | [2] 2.15% | [3] -3.55% | [4] -0.05% | [5] 14.8% | [6] -9.65%

COC(=O)c1ccc(C(=O)OC)c(NC(=O)CC(=O)c2ccc([N+](=O)[O-])cc2)c1
inactive: [1] 46.2% | [2] 18.9% | [3] 51.4% | [4] 9.55% | [5] -0.5% | [6] 34.8%

CC(=O)NNc1nc(C)c(C(=O)NNC(=O)C(=O)Nc2cccc(C(C)=O)c2)s1
inactive: [1] 7.3% | [2] 0.5% | [3] -23.1% | [4] 36.5% | [5] 0.85% | [6] -12.3%

O=C1N=C(c2ccccc2)C(c2ccccc2)N1 (centres undefined)
inactive: [1] -9.3% | [2] 23.1% | [3] 12.9% | [4] -3.85% | [5] -0.4% | [6] 8.65%

CCOC(=O)C(Br)CN1C(=O)c2ccccc2C1=O (centres undefined)
inactive: [1] 5.5% | [2] -7.1% | [3] -5.35% | [4] 12.6% | [5] 42% | [6] 13.6%

NC(=O)/C=C/C(N)=O
inactive: [1] 13.6% | [2] -9.45% | [3] -16.7% | [4] -13.5% | [5] -5.05% | [6] 2.7%
